Laboratory results from PubChem BioAssay (NCATS).
Inconclusive results are not listed. The source made the active and inactive calls. Unless noted, calls follow the shape of the dose curve; as a rule, active = well fitted curve in the direction sought with a large enough effect; inconclusive = small, poorly fitted or top-dose-only effect, or another doubt; inactive = no such curve, though single readings can be large; an effect the other way counts as inactive or inconclusive.

Columns and labels:
[1] = molecular target: Glucocorticoid receptor (Homo sapiens) (UniProt P04150); assay: qHTS assay for small molecule agonists of glucocorticoid receptor signaling (AID 588532; active = well fitted curve in the direction sought with a large enough effect in the signal ratio, with a control signal flat; the % refers to the signal ratio;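 also: 100% = dexamethasone at 0.1 µM and 0% = DMSO only wells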); conditions: HeLa MMTV-bla, beta-lactamase ratio, agonist, 18 h; stronger effect = higher value; percent of dexamethasone control, DMSO zero
In short: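 Using MMTV-bla HeLa cells in medium with 1% stripped FBS and 25 mM HEPES, compounds were titrated and incubated overnight-length (18 h). Beta-lactamase cleavage of CCF4 was quantified by dual-emission fluorescence.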

[2] = molecular target: Glucocorticoid receptor (Homo sapiens) (UniProt P04150); assay: qHTS assay for small molecule antagonists of glucocorticoid receptor signaling (AID 588533; active = well fitted inhibition curve with a large enough effect in the signal ratio, with a control signal flat, not every such curve was filed as active; the % refers to the signal ratio;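 also: cells stimulated with 2 nM dexamethasone as agonist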; also: potency is read from the fitted curve at half-maximal effect); conditions: HeLa MMTV-bla, GRE beta-lactamase ratio, antagonist mode, 18 h; series mostly up to 76.8 µM
In short: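 Antagonist-mode qHTS: compound titrations added to GRE-bla HeLa cells, then dexamethasone 2 nM final; 18 h, 37 C. CCF4 FRET fluorescence normalized to dexamethasone and DMSO; IC50 from Hill fit.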

[3] = qHTS assay for small molecule antagonists of peroxisome proliferator-activated receptor delta signaling (AID 588535; active = well fitted inhibition curve with a large enough effect in the signal ratio, with a control signal flat, not every such curve was filed as active; the % refers to the signal ratio;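 as to max response: cells co-treated with a PPAR-delta agonist as stimulator during compound exposure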); conditions: HEK293T PPARd-UAS-bla, beta-lactamase FRET ratio, 18 h; 460 nm channel
In short: (§1)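 Antagonist-mode qHTS using GeneBLAzer PPAR-delta-UAS-bla HEK293T cells; compound exposure 18 hrs at 37 C over a titration. Ratiometric CCF4 fluorescence at 460/530 nm; concentration-response points fitted to the Hill equation.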

[4] = molecular target: Peroxisome proliferator-activated receptor delta (Homo sapiens) (UniProt Q03181); assay: as above; conditions: HEK293T PPARd-UAS-bla, beta-lactamase FRET ratio, 18 h; series mostly up to 76.7 µM
In short: as §1

[5] = molecular target: Vitamin D3 receptor (Homo sapiens) (UniProt P11473); assay: qHTS assay for small molecule agonists of vitamin D receptor signaling (AID 588543; calls by dose curve;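 also: 0% = DMSO basal and 100% = reference agonist control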); conditions: HEK293T VDR-UAS-bla, beta-lactamase ratio, 16 h; series mostly up to 76.8 µM
In short: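 Reporter cells (HEK293T, VDR-UAS-bla) were seeded in medium with 2% charcoal-stripped serum and incubated 5 h, then compounds in concentration series were added for 16 h at 37 °C. Stimulation was scaled between DMSO basal and 50 nM 1α,25-dihydroxyvitamin D3.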

[6] = qHTS assay for small molecule agonists of retinoid X receptor alpha signaling (AID 588544; calls by dose curve; also: potency is read from the fitted curve at half-maximal effect;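 as to activation: 0% = DMSO basal wells and 100% = reference agonist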); conditions: HEK293T RXRa-UAS-bla, beta-lactamase reporter, 18 h; 530 nm emission
[7] = molecular target: Retinoic acid receptor RXR-alpha (Homo sapiens) (UniProt P19793); assay: as above; conditions: HEK293T RXRa-UAS-bla, beta-lactamase reporter, 18 h; series mostly up to 76.7 µM
[8] = molecular target: Thyroid hormone receptor beta (Homo sapiens) (UniProt P10828); assay: qHTS assay for small molecule agonists of thyroid hormone receptor beta signaling (AID 588545; calls by dose curve;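 also: 0% = DMSO only and 100% = 10 nM T3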); conditions: TR-UAS-bla GripTite HEK 293, beta-lactamase ratio, agonist mode, 18 h; series mostly up to 76.7 µM
In short: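 Compounds were tested as agonists in TR-UAS-bla-GripTite HEK 293 cells. After 18 hrs at 37 C, CCF4 substrate was added and fluorescence read after 2 hrs at room temperature.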

[9] = qHTS assay for small molecule antagonists of retinoid X receptor alpha signaling (AID 588546; active = well fitted inhibition curve with a large enough effect in the signal ratio, with a control signal flat, not every such curve was filed as active; the % refers to the signal ratio;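 also: cells stimulated with 9-cis-retinoic acid as agonist; % is scaled to controls: 0 for no effect and ±100 for the full control effect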); conditions: HEK293T RXRa-UAS-bla, beta-lactamase ratio, antagonist mode; measured here: W530 green channel, cytotoxicity proxy
In short: (§2)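 Beta-lactamase reporter inhibition, read as CCF4 fluorescence ratio (ex 405, em 460/530 nm) after 2 h at RT. HEK293T UAS-bla cells, 2500/well, were stimulated with 9-cis-RA at 500 or 100 nM final alongside test compound for 18 h at 37 C.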

[10] = molecular target: Retinoic acid receptor RXR-alpha (Homo sapiens) (UniProt P19793); assay: as above; conditions: HEK293T RXRa-UAS-bla, beta-lactamase ratio, antagonist mode
In short: as §2

[11] = qHTS assay for small molecule activators of the p53 signaling pathway (AID 651743; active = well fitted activation curve with a large enough effect in the signal ratio, not every such curve was filed as active; the % refers to the signal ratio; also: % of control where 0% means no effect); conditions: HCT-116 p53RE-bla, beta-lactamase FRET ratio, 16 h; activation: stronger effect = higher value
In short: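 A beta-lactamase reporter under p53 response element control, stably carried by HCT-116 cells, reported pathway activation. Test compounds were applied for 16 hours at 37 C, and fluorescence was measured 2 hours after adding the B/G FRET substrate.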

[12] = qHTS assay for environmental chemicals that activate the Aryl hydrocarbon Receptor (AhR) signaling pathway (AID 651777); conditions: 1A2-DRE human hepatoma cells, luciferase, 24 h; activation: stronger effect = higher value; also: nearly all actives have a fitted effect of over 15% in size; also: potency is read from the fitted curve at half-maximal effect; as to activation: % of control where 0% means no effect
In short: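 Concentration–response screening used 1,200 1A2-DRE cells per well, 24 hr compound exposure (37 C, 5% CO2), and One-Glo luminescence as the AhR-driven CYP1A2 reporter signal.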

[13] = molecular target: Peroxisome proliferator-activated receptor alpha (Homo sapiens) (UniProt Q07869); assay: qHTS assay for small molecule agonists of the peroxisome proliferator-activated receptor alpha (PPARalpha) signaling pathway (AID 651778); conditions: PathHunter PPARalpha complementation, chemiluminescence, 6 h; max response: stronger effect = higher value; also: % of control where 0% means no effect
In short: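 Chemiluminescence from complemented enzyme reported PPARalpha activation in cells after 6 hr of compound treatment at 37 C. The detection reagent was incubated for 60 min at room temperature, and compounds were scored as agonists.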

[14] = qHTS assay for small molecule agonists of the antioxidant response element (ARE) signaling pathway measured by Nrf2-dependant transcriptional activity (AID 720636; active = well fitted curve in the direction sought with a large enough effect in the repeat runs; an effect the other way counts as inactive or inconclusive;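 also: HepG2 cells with an ARE-driven luciferase reporter; % of control where 0% means no effect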); conditions: ARE-luc HepG2, Nrf2 luciferase reporter, 16 h; series mostly up to 92.4 µM
In short: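 Attachment 6 hr at 37 C, then compound versus DMSO vehicle for 16 hr in ARE-luc HepG2 cells (1% dialyzed FBS); luminescence recorded 30 min after ONE-Glo addition at room temperature.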

[15] = qHTS assay for small molecule agonists of the antioxidant response element (ARE) signaling pathway measured by Nrf2-dependant transcriptional activity - cell viability counter screen (AID 720653; active = well fitted curve in the direction sought with a large enough effect in the repeat runs; an effect the other way counts as inactive or inconclusive; also: % is scaled to controls: 0 for no effect and ±100 for the full control effect); conditions: ARE-bla HepG2 viability, CellTiter-Glo ATP luminescence, 16 h; max response: stronger effect = lower value
In short: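 Cytotoxicity counter screen: intracellular ATP quantified by CellTiter-Glo luminescence in the same ARE-bla HepG2 plates, after 16 h compound exposure and a 2 h beta-lactamase substrate step.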

[16] = qHTS assay for cell viability of HEK293 cells (AID 743288); conditions: ATP luminescence (CellTiter-Glo), 18 h; max response: stronger effect = lower value; also: % is scaled to controls: 0 for no effect and ±100 for the full control effect; nearly all actives have a fitted effect of over 50% in size
In short: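 Viable-cell counts were inferred from luciferase-based ATP content in HEK293 cells seeded at 2,000/well, pre-incubated ≥5 h, then dosed with DMSO-solubilised compounds for 18 h at 37 C.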

[17] = qHTS assay for cell viability of the p53RE-bla HCT-116 cell line (AID 743292); conditions: p53RE-bla HCT-116 viability, ATP luminescence, 16 h; series mostly up to 95 µM; also: nearly all actives have a fitted effect of over 55% in size; also: potency is read from the fitted curve at half-maximal effect
In short: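 Compound-exposed HCT-116 (p53RE-bla) cells, 4,000 per well, were kept 16 h at 37 C following a 5 h preincubation. Cell number was estimated from total ATP by CellTiter-Glo luminescence read after 30 min at room temperature.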

[18] = molecular target: Nuclear receptor subfamily 1 group I member 2 (Rattus norvegicus) (UniProt Q9R1A7); assay: qHTS assay for small molecule activators of the rat pregnane X receptor (rPXR) signaling pathway (AID 651751; call rule not given here; also: 0% is about no effect); conditions: rPXR reporter cells, luciferase (One-Glo), 24 h
[19] = qHTS assay for small molecule activators of the human pregnane X receptor (PXR) signaling pathway (AID 720659; call rule not given here; also: 0% is about no effect); conditions: DPX-2 HepG2 CYP3A4-luciferase, 24 h; series mostly up to 92.3 µM
[20] = molecular target: Peroxisome proliferator-activated receptor gamma (Homo sapiens) (UniProt P37231); assay: qHTS assay for small molecule agonists of peroxisome proliferator-activated receptor gamma signaling (AID 588536; active = well fitted curve in the direction sought with a large enough effect in the signal ratio, with a control signal flat, not every such curve was filed as active; the % refers to the signal ratio;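 also: 0% = DMSO basal wells and 100% = rosiglitazone at 2 µM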); conditions: HEK293 PPARg-UAS-bla, beta-lactamase ratio, 16 h, percent of rosiglitazone response, DMSO as zero; series mostly up to 76.7 µM
In short: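 Using GeneBLAzer HEK293 cells, response was quantified by CCF4 fluorescence and normalized between basal DMSO (0%) and rosiglitazone 2 uM (100%); curves yielded half-maximal stimulation concentration and efficacy.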

Sequence of Nuclear receptor subfamily 1 group I member 2 (Rattus norvegicus) (Q9R1A7 whole entry, looked up): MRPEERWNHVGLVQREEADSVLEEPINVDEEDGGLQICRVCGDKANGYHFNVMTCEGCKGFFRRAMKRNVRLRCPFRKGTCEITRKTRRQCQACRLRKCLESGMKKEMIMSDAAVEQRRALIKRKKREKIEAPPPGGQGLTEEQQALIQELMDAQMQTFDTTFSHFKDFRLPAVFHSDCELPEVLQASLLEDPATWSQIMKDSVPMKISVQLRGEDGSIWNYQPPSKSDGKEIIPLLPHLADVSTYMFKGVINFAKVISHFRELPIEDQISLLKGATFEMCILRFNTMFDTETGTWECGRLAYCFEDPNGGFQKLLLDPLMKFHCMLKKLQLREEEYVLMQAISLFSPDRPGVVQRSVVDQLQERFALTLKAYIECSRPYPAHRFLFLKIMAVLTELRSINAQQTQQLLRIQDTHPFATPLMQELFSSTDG
Sequence of Glucocorticoid receptor (Homo sapiens) (P04150 whole entry, looked up): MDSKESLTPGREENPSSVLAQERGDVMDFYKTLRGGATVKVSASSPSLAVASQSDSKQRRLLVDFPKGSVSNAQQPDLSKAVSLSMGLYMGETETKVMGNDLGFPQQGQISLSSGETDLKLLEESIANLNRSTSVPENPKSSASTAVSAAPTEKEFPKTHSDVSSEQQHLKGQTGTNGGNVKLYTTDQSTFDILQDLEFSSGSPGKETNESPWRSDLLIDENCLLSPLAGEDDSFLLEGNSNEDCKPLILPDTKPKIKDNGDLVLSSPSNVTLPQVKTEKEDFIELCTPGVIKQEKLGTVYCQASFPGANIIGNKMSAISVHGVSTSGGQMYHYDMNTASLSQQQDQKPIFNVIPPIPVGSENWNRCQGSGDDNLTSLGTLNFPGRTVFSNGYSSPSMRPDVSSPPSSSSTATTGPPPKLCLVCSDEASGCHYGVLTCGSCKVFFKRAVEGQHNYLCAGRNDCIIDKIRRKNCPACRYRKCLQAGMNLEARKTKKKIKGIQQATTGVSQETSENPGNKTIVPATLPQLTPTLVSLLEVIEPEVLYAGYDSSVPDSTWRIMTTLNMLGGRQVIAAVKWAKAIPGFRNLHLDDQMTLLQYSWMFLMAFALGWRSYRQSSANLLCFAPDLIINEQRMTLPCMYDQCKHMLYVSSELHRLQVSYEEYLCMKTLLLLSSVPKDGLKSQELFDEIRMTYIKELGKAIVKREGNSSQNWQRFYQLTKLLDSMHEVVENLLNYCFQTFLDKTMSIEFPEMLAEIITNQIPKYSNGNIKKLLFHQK
Sequence of Peroxisome proliferator-activated receptor alpha (Homo sapiens) (Q07869 whole entry, looked up): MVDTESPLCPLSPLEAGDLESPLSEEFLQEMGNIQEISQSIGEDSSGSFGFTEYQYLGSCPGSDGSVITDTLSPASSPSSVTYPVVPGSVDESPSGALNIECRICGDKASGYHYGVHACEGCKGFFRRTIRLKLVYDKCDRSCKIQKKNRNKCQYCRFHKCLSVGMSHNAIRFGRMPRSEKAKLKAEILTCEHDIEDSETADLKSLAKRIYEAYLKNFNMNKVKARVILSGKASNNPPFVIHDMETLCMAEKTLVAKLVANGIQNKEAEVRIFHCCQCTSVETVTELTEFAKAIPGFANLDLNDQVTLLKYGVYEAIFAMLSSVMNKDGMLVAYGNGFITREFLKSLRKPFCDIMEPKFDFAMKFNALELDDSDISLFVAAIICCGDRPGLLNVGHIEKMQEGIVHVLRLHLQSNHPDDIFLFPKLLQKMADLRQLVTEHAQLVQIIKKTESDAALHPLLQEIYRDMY
Sequence of Retinoic acid receptor RXR-alpha (Homo sapiens) (P19793 whole entry, looked up): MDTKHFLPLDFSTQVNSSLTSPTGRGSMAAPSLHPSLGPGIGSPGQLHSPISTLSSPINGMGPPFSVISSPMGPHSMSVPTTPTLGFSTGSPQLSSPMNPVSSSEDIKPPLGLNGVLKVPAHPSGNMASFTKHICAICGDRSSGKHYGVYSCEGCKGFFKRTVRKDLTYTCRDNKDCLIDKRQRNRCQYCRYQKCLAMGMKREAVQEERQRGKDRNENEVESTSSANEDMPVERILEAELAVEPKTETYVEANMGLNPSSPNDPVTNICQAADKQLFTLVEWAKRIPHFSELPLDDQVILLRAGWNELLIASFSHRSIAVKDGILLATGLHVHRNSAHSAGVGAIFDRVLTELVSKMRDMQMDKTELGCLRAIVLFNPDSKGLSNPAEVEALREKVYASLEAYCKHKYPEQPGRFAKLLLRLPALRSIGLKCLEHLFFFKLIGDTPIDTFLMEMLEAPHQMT
Sequence of Peroxisome proliferator-activated receptor delta (Homo sapiens) (Q03181 whole entry, looked up): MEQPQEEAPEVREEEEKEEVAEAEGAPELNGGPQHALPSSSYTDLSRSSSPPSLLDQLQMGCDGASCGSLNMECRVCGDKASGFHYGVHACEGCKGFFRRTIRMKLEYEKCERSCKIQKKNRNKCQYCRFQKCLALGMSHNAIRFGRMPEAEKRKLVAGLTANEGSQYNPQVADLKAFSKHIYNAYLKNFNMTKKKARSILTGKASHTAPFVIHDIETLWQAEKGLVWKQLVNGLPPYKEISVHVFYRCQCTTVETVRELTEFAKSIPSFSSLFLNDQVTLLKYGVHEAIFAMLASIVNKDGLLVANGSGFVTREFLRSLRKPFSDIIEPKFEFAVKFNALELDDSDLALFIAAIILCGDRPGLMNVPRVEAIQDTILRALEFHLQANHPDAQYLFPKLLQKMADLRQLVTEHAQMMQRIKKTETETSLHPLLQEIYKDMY
Sequence of Thyroid hormone receptor beta (Homo sapiens) (P10828 whole entry, looked up): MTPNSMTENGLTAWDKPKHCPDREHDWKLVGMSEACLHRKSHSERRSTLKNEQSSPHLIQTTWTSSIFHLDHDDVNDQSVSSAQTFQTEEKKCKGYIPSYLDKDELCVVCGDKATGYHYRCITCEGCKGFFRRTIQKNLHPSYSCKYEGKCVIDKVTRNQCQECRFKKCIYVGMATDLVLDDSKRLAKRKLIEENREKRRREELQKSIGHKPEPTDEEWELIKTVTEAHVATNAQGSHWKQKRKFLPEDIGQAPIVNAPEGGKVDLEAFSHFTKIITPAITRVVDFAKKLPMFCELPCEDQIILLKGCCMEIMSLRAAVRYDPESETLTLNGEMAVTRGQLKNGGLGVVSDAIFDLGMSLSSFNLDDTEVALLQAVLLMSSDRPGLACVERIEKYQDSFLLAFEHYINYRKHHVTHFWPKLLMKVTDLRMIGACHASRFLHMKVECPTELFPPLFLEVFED
Sequence of Vitamin D3 receptor (Homo sapiens) (P11473 whole entry, looked up): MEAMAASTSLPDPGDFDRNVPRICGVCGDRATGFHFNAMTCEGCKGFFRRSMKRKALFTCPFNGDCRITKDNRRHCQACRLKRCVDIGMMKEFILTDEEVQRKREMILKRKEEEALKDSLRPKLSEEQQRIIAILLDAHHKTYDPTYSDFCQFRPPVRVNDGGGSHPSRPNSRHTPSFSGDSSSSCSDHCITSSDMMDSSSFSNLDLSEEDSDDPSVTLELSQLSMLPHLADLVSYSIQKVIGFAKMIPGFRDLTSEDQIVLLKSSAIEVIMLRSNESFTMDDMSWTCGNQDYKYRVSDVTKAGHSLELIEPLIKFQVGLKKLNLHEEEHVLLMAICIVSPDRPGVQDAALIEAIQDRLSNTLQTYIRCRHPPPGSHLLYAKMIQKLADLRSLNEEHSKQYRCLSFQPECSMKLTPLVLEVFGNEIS
Sequence of Peroxisome proliferator-activated receptor gamma (Homo sapiens) (P37231 whole entry, looked up): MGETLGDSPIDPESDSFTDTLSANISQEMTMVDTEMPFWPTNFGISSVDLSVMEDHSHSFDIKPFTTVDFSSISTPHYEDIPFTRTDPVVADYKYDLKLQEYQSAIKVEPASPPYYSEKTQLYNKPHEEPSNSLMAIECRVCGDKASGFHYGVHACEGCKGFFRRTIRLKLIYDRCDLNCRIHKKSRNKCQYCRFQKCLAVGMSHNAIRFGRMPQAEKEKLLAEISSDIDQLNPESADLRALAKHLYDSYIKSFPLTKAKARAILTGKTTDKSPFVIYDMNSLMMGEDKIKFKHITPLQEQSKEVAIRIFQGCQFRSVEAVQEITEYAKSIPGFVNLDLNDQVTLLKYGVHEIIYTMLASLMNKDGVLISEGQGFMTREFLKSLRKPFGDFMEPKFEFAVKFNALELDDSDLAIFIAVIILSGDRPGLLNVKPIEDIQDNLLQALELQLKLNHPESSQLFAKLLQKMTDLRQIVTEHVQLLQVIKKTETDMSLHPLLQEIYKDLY

O=C(c1ccccc1)c1ccc(O)c(O)c1O
45.6%: max response [3]
27%: max response [6]
inactive: activation [1] -16.3% | Potency [2] | Potency [4] | outcome [5] | Potency [7] | Potency [8] | max response [10] -13.1% | activation [11] -1.01% | activation [12] 3.3% | max response [13] -4.07% | Potency [14] | max response [15] -9.24% | max response [16] -12.1% | Potency [17] | max response [18] -0.206% | outcome [19]
-6.52%: max response [9]

Oc1ccc(Nc2ccccc2)cc1
inactive: activation [1] -7.61% | Potency [2] | outcome [5] | Potency [8] | activation [11] 16.3% | activation [12] -0.687% | max response [13] -0.779% | Potency [14] | max response [16] -10.5% | Potency [17] | max response [18] 0.0407% | outcome [19]

CC(=O)c1c(C)c([N+](=O)[O-])c(C(C)(C)C)c([N+](=O)[O-])c1C
-16.8%: max response [3]
-17.8%: max response [6]
inactive: activation [1] 3.65% | Potency [2] | Potency [4] | outcome [20] | outcome [5] | max response [10] -4.43% | activation [11] 6.99% | activation [12] 0.439% | max response [13] 8.73% | Potency [14] | max response [15] -1.24% | max response [16] -8.24% | Potency [17]
active: Potency [7] 28.2 µM
-24%: max response [9]

CCCCCOC(=O)COc1cc(N2C(=O)C3=C(CCCC3)C2=O)c(F)cc1Cl
inactive: activation [1] 3.85% | Potency [2] | outcome [5] | activation [12] 0.703% | max response [13] 1.28% | max response [15] 8.37% | max response [16] 4.43% | max response [18] 4.68% | outcome [19]

O=C(O)c1cc(O)c2ccccc2c1O
inactive: activation [1] -13.3% | Potency [8] | activation [11] -4.76% | max response [13] -7.87% | max response [18] 5.84%
active: Potency [2] 44.7 µM | Potency [12] 14.1 µM | Potency [17] 39.8 µM

CCCCCCCC/C=C\CCCCCCCCO
0.0391%: max response [9]
8.68%: max response [3]
-18.5%: max response [6]
inactive: activation [1] -0.954% | Potency [2] | Potency [4] | outcome [20] | outcome [5] | Potency [7] | Potency [8] | max response [10] 6.68% | activation [12] 0.617% | max response [13] 8.71% | Potency [14] | max response [15] -1.08% | max response [16] -11.8% | max response [18] -0.215%

CCCCC(CC)COC(=O)CS (stereo not drawn)
inactive: activation [1] 8.21% | Potency [2] | outcome [5] | Potency [7] | Potency [8] | max response [10] 2.49% | activation [11] -0.039% | max response [13] -1.44% | Potency [14] | max response [15] 1.32% | max response [16] -2.56% | Potency [17] | max response [18] 0.0458% | outcome [19]
-9.5%: max response [9]
-9.7%: max response [6]
